# Compound activity deposited in PubChem BioAssay by National Center for Advancing Translational Sciences (NCATS).
# Rows were chosen to be rich in hits. Some 0.44% of all compounds tested hit in one or more screens of this group.
# EPAC2 ag = agonists of human EPAC2 (RAPGEF4); Q8WZA2; EPAC2 activation, biochemical qHTS; response scale: 100% = 6.5 mM cAMP response; Potency, µM (series often up to 154 µM), for inactives: at the highest dose activation, hits mostly activators; actives 0.079% (n = 360,000); AID 720711; note: nearly all actives have a fitted effect of over 50% in size
#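 Readout is BODIPY fluorescence (480 nm excitation, 540 nm emission), which falls as labeled GDP is exchanged off Rap1B. EPAC2 at 100 nM acted on 250 nM RAP1B-BODIPY-GDP with 50 uM GDP present.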
# USP2a inh = inhibitors of human ubiquitin-specific protease USP2a; O75604; USP2 core, Ub-CHOP2 coupled fluorogenic reporter, 485/531; Potency, µM (series often up to 38.3 µM), inactives show at the highest dose activity change, negative = inhibition, hits mostly inhibitors; actives 0.01% (n = 330,000); AID 463254;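 note: plate controls were DMSO wells for no effect and full inhibition by NEM control for full effect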
#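 USP2 core (10nM final) preincubated 30min RT with compound in 20mM Tris-HCl pH 8.0, 2mM CaCl2, 2mM beta-mercaptoethanol, 0.05% CHAPS; 25nM Ub-CHOP2 plus 25nM reporter substrate added, fluorescence (Ex485/Em531) read after 60min.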
# EPAC1 agonist = activates human EPAC1 exchange factor | actives 0.073% (n = 360,000) | EPAC1 agonist qHTS, biochemical assay; response scale: 100% = response to 6.5 mM cAMP | Potency, µM (titrated, usually from 154 µM), for inactives: at the highest dose activation, actives largely listed as activators | O95398 | AID 720707; note: nearly all actives have a fitted effect of over 60% in size
#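 Nucleotide exchange by EPAC1 (100 nM) on Rap1B–BODIPY-GDP (250 nM) in the presence of 50 uM GDP is tracked fluorescently at 480/540 nm over 30 min. Signals are normalized to a 6.5 mM cAMP control.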
# EPAC2 antagonist = antagonists of human EPAC2; Q8WZA2; EPAC2 GEF exchange of Rap1B-BODIPY-GDP, fluorescence; Potency, µM (highest dose often 114 µM), without a hit: top-dose activity, negative = inhibition, most hits filed as inhibitors; actives 0.18% (n = 360,000); note: % is set by controls: 0 for no effect and ±100 for the full control effect; nearly all actives have a fitted effect of over 45% in size
# USP1-UAF1 inh = USP1/UAF1 (human) deubiquitinase inhibition | O94782 | recombinant USP1/UAF1, Ub-Rhodamine cleavage fluorescence | Potency, µM (top dose mostly 57.1 µM), for inactives: at the highest dose activity change, negative = inhibition, actives largely listed as inhibitors | actives 0.23% (n = 390,000); note: % is set by controls: 0 for no effect and ±100 for the full control effect; nearly all actives have a fitted effect of over 60% in size
#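 1 nM enzyme complex + cpd, 15 min RT; start with Ub-Rho 150nM final; kinetic fluorescence ex 480/em 540, 6 reads q60 s. Buffer 50mM HEPES pH 7.8, 0.5mM EDTA, 0.1 mg/ml BSA, 1mM TCEP, 0.01% Tween-20.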
# EPAC1 antag = EPAC1 (human) antagonism. Potency, µM (titrated, usually from 115 µM), without a hit: at the top dose activity change, negative = inhibition, usual class: inhibitors. EPAC1 GEF assay, Rap1b-BODIPY-GDP exchange fluorescence. actives 0.14% (n = 360,000);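 note: plate controls were vehicle for no effect and positive control for full effect; nearly all actives have a fitted effect of over 50% in size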
# Active calls of the source: *; ? = inconclusive; . = not tested or not shown; [ ] = dose if it differs, or a comment. Calls come from the whole dose curve; as a rule, active = well fitted curve in the direction sought with a large enough effect; inconclusive = small, poorly fitted or top-dose-only effect, or another doubt; inactive = no such curve, though single readings can be large; an effect the other way counts as inactive or inconclusive. Potency is the fitted concentration of half-maximal effect.
SMILES,EPAC2 ag,USP2a inh,EPAC1 agonist,EPAC2 antagonist,USP1-UAF1 inh,EPAC1 antag
Cc1ccc(-c2ccc(/C=N\NC(=O)c3cc4c(ccc5ccccc54)o3)o2)cc1[N+](=O)[O-],8%,-1%,0%,2%,-20%,-6%
CCn1cc(S(=O)(=O)c2ccc(Cl)cc2)c(=O)c2cc(F)c(N3CCOCC3)cc21,.,.,.,.,8%,.
COc1ccc(NC(=O)[C@@H]2[C@@H]3C(=O)N(C4CCCCC4)C(=O)[C@@H]3C3c4ccccc4C=CN32)cc1 (stereo not given in full),-8%,-6%,3%,-5%,32µM*,-1%
O=C1CCn2c1c(O)c1ccccc1c2=O,32%,.,13%,1%,5µM*,0%
O=C(O)c1ccc(-c2ccc(/C=N/Nc3ccc([N+](=O)[O-])cc3)o2)cc1,3%,-2%,5%,-2%,13µM*,-24%
CCc1cccc(NC(=O)COC(=O)/C=C/c2cccs2)c1,-2%,-1%,112µM*,4%,-23%,-15%
CSCCC(C(=O)O)N1C(=O)c2ccc(C(=O)O)cc2C1=O (stereo not given),10µM*,2%,3%,-5%,-15%,5%
Cc1ccc(S(=O)(=O)/N=C2\C=C(Nc3cccc(C(=O)O)c3)C(=O)c3ccccc32)c(C)c1,3%,-4%,-13%,?,10µM*,?
CC(=O)N(C(C)=O)N1C(=O)c2cccc3c(N4CCOCC4)ccc(c23)C1=O,-105%,18%,112µM*,38%,-17%,?
CCOc1ccc(N2CC(NC(=O)c3cc4ccccc4o3)CC2=O)cc1 (stereo not given),.,.,.,.,-18%,.
COc1cccc(NC(=O)Cn2c(=O)n(-c3ccc(C)cc3)c(=O)c3ccc(C(=O)NCc4ccco4)cc32)c1,.,.,.,.,-19%,.
COc1ccccc1Cn1c(=O)oc2ccc(C)cc21,6%,3%,-7%,28µM*,-19%,-14%
CN(C)S(=O)(=O)c1cccc(-c2nn(-c3ccccc3)cc2/C=C(\C#N)c2nc3ccccc3[nH]2)c1,5%,4%,5%,1%,-18%,1%
O=C(CN1C(=O)N/C(=C\c2ccccc2OCc2ccc(C(=O)O)cc2)C1=O)Nc1ccccc1F,9%,0%,0%,1%,?,35µM*
Cc1ccc(C(=O)N/C(=C\c2ccc(-c3ccccc3[N+](=O)[O-])o2)C(=O)NCCCN(C)C)cc1,15%,6%,1%,1%,28µM*,10%
CCC(=O)N1CCc2cc(S(=O)(=O)NCCC(=O)Nc3ccc(OC)c(OC)c3)ccc21,.,.,.,.,-15%,.
Cc1ccc(S(=O)(=O)/N=C2\C=C(NS(=O)(=O)c3ccccc3)C(=O)c3ccccc32)c(C)c1,2%,.,-6%,?,-14%,0%
CN(C)c1nc(OCCNC(=O)Nc2ccccc2)nc(N2CCCCC2)n1,-7%,5%,0%,-9%,-16%,-24%
O=[N+]([O-])c1ccc(COc2cccc(CNc3ccc(F)cc3)c2)cc1,10%,2%,4%,-2%,-11%,-23%
O=C(COc1ccc(Cl)cc1)Nc1ccc2nc(SCC(=O)N3CCOCC3)sc2c1,.,.,.,.,-25%,.
O=C(NCc1ccccc1F)C1CCN(Cc2cc3ccccc3n2Cc2cccc(Cl)c2)CC1,.,.,.,.,-8%,.
O=C(O)c1cccc(S(=O)(=O)Nc2ccccc2-c2ccccc2)c1,-7%,2%,-20%,7%,-16%,-10%
CC(=O)NC(c1ccccc1)c1cc([N+](=O)[O-])c2cccnc2c1O (stereo not given),0%,-14%,-3%,2%,-19%,?
Cc1nc(C)c(-c2csc(Nc3ccc(F)cc3)n2)s1,8%,5%,-5%,9%,-26%,-25%
